The whole screen tested about 340,000 compounds, of which about 2,100 (0.62%) were called active. Only a sample is shown. Entries with a potency or affinity are not part of this list. A number with no mark means an inactive call.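 The calls were made as follows: active = first-screen hits whose inhibition reached a set limit at any dose in the follow-up dose series; inconclusive = inhibition above the set first-screen limit but never retested; inactive = the rest.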

Sequence of Rac GTPase-activating protein 1 (Homo sapiens) (Q9H0H5 whole entry, looked up): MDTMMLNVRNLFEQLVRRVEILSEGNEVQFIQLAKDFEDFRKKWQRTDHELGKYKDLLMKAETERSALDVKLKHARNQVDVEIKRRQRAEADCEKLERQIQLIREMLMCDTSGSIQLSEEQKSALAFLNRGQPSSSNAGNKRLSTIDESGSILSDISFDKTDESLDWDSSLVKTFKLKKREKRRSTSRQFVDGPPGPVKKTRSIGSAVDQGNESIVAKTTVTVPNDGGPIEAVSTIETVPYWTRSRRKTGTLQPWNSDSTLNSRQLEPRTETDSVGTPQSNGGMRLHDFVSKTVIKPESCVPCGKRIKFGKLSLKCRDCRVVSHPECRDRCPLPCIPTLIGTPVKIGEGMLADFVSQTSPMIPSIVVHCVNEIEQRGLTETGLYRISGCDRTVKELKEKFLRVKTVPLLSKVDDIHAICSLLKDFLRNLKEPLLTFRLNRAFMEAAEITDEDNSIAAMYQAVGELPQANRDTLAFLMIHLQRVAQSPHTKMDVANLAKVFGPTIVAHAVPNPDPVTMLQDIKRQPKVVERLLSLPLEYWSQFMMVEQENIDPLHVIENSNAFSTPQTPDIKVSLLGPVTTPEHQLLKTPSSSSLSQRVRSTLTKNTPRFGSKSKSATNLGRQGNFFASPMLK

This assay addresses Rac GTPase-activating protein 1 (Homo sapiens) (UniProt Q9H0H5). As to the kind of experiment: MgcRacGAP GTPase-activating activity inhibitors, confirmation, biochemical, ADP Hunter fluorescence, primary and confirmatory (AID 624330).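 Also: fluorescence reports GDP produced by GAP-driven GTP hydrolysis.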 Particulars: MgcRacGAP-stimulated Rac1 GTP hydrolysis, at 30 µM, hits give high values, GST-tagged Rac1 F28L mutant substrate.
Turning to `COc1cccc(NC=C2C(=O)OC(C)(C)OC2=O)c1`, the inhibition is 6.91%.

Regarding `Cc1cc(C(=O)NNC(=S)NCC2CCCO2)cs1` (configuration not stated), the inhibition is 9.6%. In the case of `COc1ccc2c(CC(=O)Nc3nc(C)cs3)coc2c1` it was 7.58%; in that of `Cc1ccc(C(=O)N(CC(=O)Nc2ccc(Cl)c(Cl)c2)Cc2ccco2)cc1`, 2.86%; in that of `O=C(CSc1nc(C(F)(F)F)cc(=O)[nH]1)N1CCCCCC1`, -0.68%.

Take `CC(C)Cn1c(SCC(=O)c2ccc(Cl)s2)nnc1-c1ccco1`: the inhibition was 11.6%.

On to `CC1CC(C)CN(c2cc(=O)n(Cc3ccc(F)cc3)c(=O)[nH]2)C1` (configuration not stated), for which the inhibition is 6.97%.

For `COc1ccc(NC(=O)CN(C)S(=O)(=O)c2cccs2)cc1`, the inhibition was 16%. Consider `CCOC(=O)c1nn(-c2ccccc2F)c(-c2ccccc2)c1C(=O)c1ccccc1`, for which the inhibition is 5.32%. As to `O=C(O)c1ccccc1-c1ccccc1C(=O)Nc1ccccc1`, the inhibition is 8.32%. On to `CC(C)C(=O)Nc1ccc(C(=O)c2ccccc2)cc1`, for which the inhibition was 4.76%. For `CC(=O)c1ccc(NC(=O)C(C)OC(=O)COc2ccc(C#N)cc2)cc1` (configuration not stated) the value was 3.94%; for `CC(OC(=O)COc1ccc(Nc2ccccc2)cc1)C(=O)N(C)c1ccccc1` (configuration not stated), 24.6%. In the case of `O=C(Nc1ccc(Nc2ccccc2)cc1)C(Cl)Cl` it was 25.5%; in that of `O=C(O)c1ccccc1C(=O)Nc1ccccc1`, -1.51%. For `Cc1cccc(NC(=O)c2ccccc2C(=O)O)c1` the value was 3.78%. As to `O=C(O)c1ccccc1C(=O)Nc1ccc(Br)c(C(F)(F)F)c1`, the inhibition is 8.86%. Take `Cc1cccc(NS(=O)(=O)c2cccc(C(=O)N3CCCCCC3)c2)c1`: the inhibition was 7.68%. For `CCOc1ccc(NC(=O)c2cccs2)c([N+](=O)[O-])c1` the value was 9.62%; for `COc1ccc(COC(=O)N/N=C/c2cccs2)cc1`, 0.62%.

For the compound `Cc1ccc(/C=C2/SC(=S)N(CCCC(=O)Nc3cc([N+](=O)[O-])ccc3O)C2=O)cc1`, the inhibition is 3.56%.

Consider `CCN(CC)CCNS(=O)(=O)c1ccc(Cl)cc1`, for which the inhibition was 5.79%. For `Cc1cc2ncn(-c3ncnc4sc(C)c(C)c34)c2cc1C` the value was 6.72%; for `CC1CCN(C(=O)c2nc[nH]c2C(=O)O[C@H](C)c2ccccc2)CC1`, 9.03%; for `CC(=O)Nc1ccc(S(=O)(=O)Nc2nc3ccccc3nc2Nc2ccccc2)cc1`, 4.86%.

Consider `O=C(Nc1ccccc1)C1CCCCC1`, for which the inhibition is -3.44%.

Turning to `O=C(Nc1ccccc1)c1ccc(NC(=O)C2CC2)cc1`, the inhibition was 3.78%. With `CC(C)CC(=O)Nc1ccc(Nc2ccccc2)cc1`, the inhibition was 22.4%. In the case of `CCCC(=O)Nc1ccc(Nc2ccccc2)cc1` it was 22.6%; in that of `Oc1ccc(NCc2cccc(OCc3ccc(F)cc3)c2)cc1`, 3.64%. For `CC(=O)Nc1ccc(S(=O)(=O)Nc2nc3ccccc3nc2Nc2ccc(O)c(C(=O)O)c2)cc1`, the inhibition was 9.87%. In the case of `Oc1ccc(NCc2cccc(OCc3ccccc3)c2)cc1` it was 9.79%; in that of `O=C(COC(=O)CNC(=O)c1ccccc1F)Nc1ccc2c(c1)OCO2`, 4.84%. Regarding `COC(=O)c1cc(Nc2cc(C)c3ccc(O)cc3n2)cc(C(=O)OC)c1`, the inhibition is 11.8%. For `COc1nc(-c2ccccc2)nc(C)c1CC(=O)O` the value was 9.59%.

In the case of `Cc1ccc(S(=O)(=O)/N=C(/c2ccc(F)cc2)N(C)C)cc1`, the inhibition is 8.12%. With `COCCN(Cc1nc(C2(c3ccc(C)cc3)CCCC2)no1)C(C)C`, the inhibition is -3.53%. For `CCOc1ccc(N2C(=O)Nc3ccc(Br)cc3C2(O)C(=O)NCCCN(C)C)cc1` (configuration not stated) the value was 8.07%; for `COC(=O)C(CC(=O)c1ccc(C)cc1)n1cccn1` (configuration not stated), 11.3%; for `CCOC(=O)c1cnc2ccccc2c1Nc1cccc(C(=O)O)c1`, -0.21%. In the case of `CCSc1nnc(NC(=O)[C@H](C)NC(=O)c2ccccc2Cl)s1` it was 9.72%.

For the compound `CCC(=O)Nc1ccc(C(=O)c2ccccc2)cc1`, the inhibition was 10.1%.

Take `CCC(=O)Nc1ccc(NC(=S)Nc2ccccc2)cc1`: the inhibition was 8.45%. In the case of `CC(C)C1N=C2c3ccccc3N=C(SCC(=O)NCCc3ccc(S(N)(=O)=O)cc3)N2C1=O` (configuration not stated), the inhibition is 1.59%. For `CC(C)C1N=C2c3ccccc3N=C(SCC#N)N2C1=O` (configuration not stated) the value was 10.5%; for `COc1ccc(Cl)cc1NC(=O)C1Cc2cc(S(=O)(=O)N3CCCC3)ccc2N1C(C)=O` (configuration not stated), 2.38%; for `COc1ccc(CCNC(=O)COC(=O)CCC(=O)c2cccs2)cc1OC`, 3.28%. For the compound `COc1cccc(S(=O)(=O)NCc2ccc(C(=O)NCc3ccco3)cc2)c1`, the inhibition is 13.6%. For `Cc1ccc(Cl)cc1NC(=S)N1CCC(c2ccccc2)C1` (configuration not stated) the value was 7.04%; for `COc1ccc(CN2CCN(c3ccc(F)cc3)CC2)c(OC)c1OC`, 8.37%. In the case of `COc1ccccc1N1CCN(Cc2ccc(OC)c(OC)c2OC)CC1` it was 28.2%; in that of `COc1ccc(CN2CCC(n3nccc3NC(=O)C3CC3)CC2)c(OC)c1OC`, 8.32%. In the case of `COc1ccc(CN2CCC(N3CC(C)OC(C)C3)CC2)c(OC)c1` (configuration not stated), the inhibition is 29.1%.

Regarding `COc1ccc(OC)c(CN2CCN(c3ccccc3OC)CC2)c1`, the inhibition was 19.8%.

For `COc1ccc2oc(=O)cc(CN3CCN(Cc4ccc(OC)c(OC)c4OC)CC3)c2c1`, the inhibition was 11.2%.

Regarding `COc1ccc(OC)c(CN2CCN(Cc3cc(OC)c(OC)c(OC)c3)CC2)c1`, the inhibition is -7.74%.

`COc1ccc(OC)c(CN2CCSCC2)c1`: the inhibition was 36.4%. For `O=C(c1ccccc1F)N1CCN(c2ccc([N+](=O)[O-])c(NCC3CCCO3)c2)CC1` (configuration not stated) the value was 11.1%. Take `COc1ccc(CCNC(=O)C2CCCN2C(=O)Nc2ccc(F)cc2)cc1OC` (configuration not stated): the inhibition was 7.58%. For the compound `O=C(CSc1nnc(NC(=O)C2CC(=O)N(c3ccccc3)C2)s1)NCC1CCCO1` (configuration not stated), the inhibition was 8.28%. For `CN(Cc1ccccc1)c1ncc(C=O)s1` the value was 11.2%. For `CCCCC(=O)Nc1ccccc1CC` the value was 7.96%. As for `C=CCN1C(=O)CS/C1=N\N=C\c1cccc([N+](=O)[O-])c1`, the inhibition was 5.94%.

`CCCCNS(=O)(=O)c1ccc2nc(SCC(=O)Nc3ccccc3Cl)[nH]c2c1`: the inhibition was 9.77%. In the case of `CCOc1ccc(NC(=S)N2CCN(C/C=C/c3ccccc3)CC2)cc1` it was 6.87%; in that of `Cn1c(=O)n(C)c2cc(NC(=O)CSc3ccccc3)ccc21`, 6.1%. For `COc1ccc(CN2CCN(C(=O)c3ccccc3F)CC2)c(OC)c1OC` the value was -1.41%; for `CSc1ccc(CN2CCC(Cc3ccccc3)CC2)cc1`, 15%; for `Clc1ccc(OCCCCCN2CCOCC2)cc1`, -5.93%.

For `CSc1ccc(CN2CCC(N3CCC(C(=O)NC4CC4)CC3)CC2)cc1`, the inhibition is -3.51%. For the compound `CCOC(=O)Cc1csc(NC(=O)c2c(C)noc2C)n1`, the inhibition is 7.91%. In the case of `CCC1=C2CC[C@H]3C(=O)N(C)C(=O)[C@H]3[C@H]2[C@@]2(Cc3ccccc3)C(=NCCOC)OC(=O)N2C1=O` it was 10.6%; in that of `C/C(=N\NC(=O)c1nnn(-c2nonc2N)c1CN1CCCCCC1)c1ccc(Br)cc1`, -3.03%.

Take `CC(Oc1ccc(F)cc1)C(=O)N(Cc1ccccc1)c1c(N)n(Cc2ccccc2)c(=O)[nH]c1=O` (configuration not stated): the inhibition was 3.15%.

Regarding `CCOC(=O)Nc1ccc(C(N)=O)cc1`, the inhibition is 10%. On to `CCOC(=O)Nc1ccc(Oc2ccccc2)cc1`, for which the inhibition was 1.24%. In the case of `Cc1ccccc1NC(=O)COc1coc(CN2CCN(Cc3ccccc3)CC2)cc1=O` it was 3.8%. In the case of `N#Cc1ccc(-c2ccccc2)nc1Sc1ccc(F)cc1` it was 3.11%; in that of `Cc1c(/C=N\NC(=O)C2(C)CC2(Cl)Cl)cnn1C` (configuration not stated), 2.13%. In the case of `CCOc1cc(/C=C2/C(=O)N(c3ccccc3)N=C2C)ccc1OC(=O)c1cccs1` it was 15.2%; in that of `CC(=O)Oc1ccc(/C=C2/C(=O)N(c3ccccc3)N=C2C)cc1`, 25%; in that of `COc1ccc(C(=O)c2coc3ccc(O)c(CN4CCCC4)c23)cc1`, 8.22%.

On to `CN1C2CCC1/C(=C\c1ccccc1)C(=O)/C2=C\c1ccccc1`, for which the inhibition was 12.8%. For `CN1C2CCC1/C(=C\c1ccccc1F)C(=O)/C2=C/c1ccccc1F` the value was 7.33%.

`Cc1ccc(S(=O)(=O)N2CCCCC2)cc1NC(=O)c1c(-c2ccccc2)noc1C`: the inhibition was 0.74%. For the compound `O=C(COC(=O)C1CCCCC1)Nc1ccc(S(=O)(=O)N2CCOCC2)cc1`, the inhibition is -2.69%. For the compound `CCCC(c1nnnn1CCOC)N(Cc1cc2cc(C)c(C)cc2[nH]c1=O)CC1CCCO1` (configuration not stated), the inhibition is 1.47%.

Take `COc1cc(OC)c(CN2CCCCCCC2)cc1Br`: the inhibition is 14.3%. In the case of `COc1cc(Br)c(CN2CCCN(C)CC2)cc1OC`, the inhibition is 5.08%. Consider `COc1ccc(CN2CCSCC2)c(OC)c1C`, for which the inhibition is 28.9%.

`COc1ccc(CN2CCCCCC2)c(C)c1C`: the inhibition was 11.4%. In the case of `CC(=O)N1CCSc2ccc(S(=O)(=O)Nc3ccc(C)cc3)cc21` it was 8.81%; in that of `CC(C(=O)Nc1ccccc1-c1ccccc1)N1CCCCC1` (configuration not stated), 0.68%; in that of `CN1CCN(C(=O)CCC(=O)c2ccc(F)cc2)CC1`, 7.21%. In the case of `COc1ccc(NC(=O)c2ccc3c(c2)C(=O)N(Cc2cccnc2)C3=O)cc1`, the inhibition was 9.43%. In the case of `COc1ccc(CN2C(=O)c3ccccc3C2=O)cc1` it was -0.09%.

As to `CC1S/C(=N/N=C/c2cccs2)NC1=O` (configuration not stated), the inhibition is -9.62%.

The record behind these values is PubChem BioAssay AID624330 (Southern Research Specialized Biocontainment Screening …, 2012).
